Test [1] in a line: CCTE_Shafer_MEA_dev_correlation_coefficient_mean: CCTE's Neural Network Formation Assay for Mean Correlation Coefficient, Shafer Lab (AID 2284093).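 On AC50: well mean pairwise spike train correlation integrated as AUC over recording days 5 to 12; potency fitted for loss of correlation relative to DMSO vehicle wells.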 In short, it runs like this:
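Extracellular firing from rat cortical networks on 48-well MEAs, DMSO-referenced, negative fitting direction. Compound present from plating to DIV12; mean pairwise correlation per well integrated over DIV5–12 recordings by trapezoidal AUC.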

Test [2] in a line: BSK_BT_PBMCCytotoxicity: PBMC Cytotoxicity Assessment in the BioMAP Diversity Plus: BT Assay (AID 2284225).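 Further: PBMC viability measured by Alamar Blue dye reduction fluorescence.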 As to conditions: primary human B cells with PBMC. In short, it runs like this: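 PBMC (75,000/well) pretreated with compound 1 h, then activated with SEB and TSST-1 (20 ng/mL each final), incubated 90 h; Alamar Blue added 6 h, fluorescence read at 546/580 nm. Fitted relative to DMSO.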

Read-out in test [3]: Secreted IgG (sIgG), gene 3500
The test can be described thus: BSK_BT_sIgG: BioMAP Diversity Plus: BT Assay for Secreted IgG (sIgG) Biomarker Activity (AID 2284226). The settings on record: primary human B cells with PBMC. In short, it runs like this: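 Read-out: ELISA for secreted IgG after 24 h of chemical exposure in a B cell plus PBMC co-culture. Values reflect upward-direction fitting against DMSO negative controls.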

A short description of test [4]: BSK_BT_Bcell_Proliferation: Viability Assessment in the BioMAP Diversity Plus: BT Assay for B cell Proliferation (AID 2284227). As to conditions: primary human B cells with PBMC. The gist of the method: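 Using a human primary B cell–PBMC co-culture, the assay measures total protein by sulforhodamine B absorbance as a gauge of proliferation after 72 h. Analysis followed the positive fitting direction with DMSO as baseline.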

Read-out in test [5]: Interleukin 6 (IL6), IL6 (gene 3569)
The test can be described thus: BSK_BT_xIL6: BioMAP Diversity Plus: BT Assay for Interleukin 6 (IL6) Biomarker Activity (AID 2284228). The settings on record: primary human B cells with PBMC. In short, it runs like this:
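Human B cell/PBMC co-culture; secreted IL-6 quantified by Luminex xMAP 24 h after chemical dosing, fitted relative to DMSO. Parallel PBMC viability by Alamar Blue after 1 h pretreatment, 20 ng/mL SEB and TSST-1, 90 h incubation.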

Read-out in test [6]: Tumor necrosis factor (Homo sapiens) (UniProt P01375)
The test can be described thus: BSK_BT_xTNFa: BioMAP Diversity Plus: BT Assay for Tumor necrosis factor alpha (TNF-alpha) Biomarker Activity (AID 2284230). The settings on record: primary human B cells with PBMC. In short, it runs like this: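 Endpoint derived in the positive direction versus DMSO vehicle. Cells: B cells together with PBMC, exposed 24 h before TNF-alpha in the medium was read on the Luminex xMAP platform.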

Read-out in test [7]: Vascular cell adhesion molecule 1 (VCAM1), VCAM1 (gene 7412)
The test can be described thus: BSK_MyoF_VCAM1: BioMAP Diversity Plus: MyoF Assay for Vascular cell adhesion molecule 1 (VCAM1) Biomarker Activity (AID 2284231). As to conditions: primary human lung fibroblasts. The gist of the method: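 Primary human lung fibroblasts (BioMAP MyoF system) dosed with chemical, VCAM-1 measured by ELISA 24 hours later. Fitted in the positive direction against DMSO; parallel SRB staining assessed cytotoxicity.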

Read-out in test [8]: Collagen I, COL1A1 (gene 1277)
The test can be described thus: BSK_MyoF_CollagenI: BioMAP Diversity Plus: MyoF Assay for Collagen I Biomarker Activity (AID 2284238). As to conditions: primary human lung fibroblasts. In short, it runs like this:
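Primary human lung fibroblasts (MyoF system) treated 24 h; Collagen I quantified by ELISA and fitted in positive direction against DMSO. Parallel SRB total-protein staining assessed overt cytotoxicity.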

Read-out in test [9]: Collagen III, COL3A1 (gene 1281)
The test can be described thus: BSK_MyoF_CollagenIII: BioMAP Diversity Plus: MyoF Assay for Collagen III Biomarker Activity (AID 2284239). The settings on record: primary human lung fibroblasts. In short, it runs like this:
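Primary human lung fibroblasts (BioMAP MyoF system) exposed 24 h. Collagen III measured by ELISA; positive-direction fit relative to DMSO.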

Read-out in test [10]: Interleukin 17F (IL17F), IL17F (gene 112744)
The test can be described thus: BSK_BT_xIL17F: BioMAP Diversity Plus: BT Assay for Interleukin 17F (IL17F) Biomarker Activity (AID 2284243). The settings on record: primary human B cells with PBMC. In short, it runs like this: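 Human PBMC co-cultured with B cells, compound exposure 24 h; secreted IL-17F quantified by Luminex xMAP, referenced to DMSO control. PBMC viability measured in parallel by Alamar Blue reduction.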

Read-out in test [11]: Actin alpha 1 (ACTA1), ACTA1 (gene 58)
The test can be described thus: BSK_MyoF_ACTA1: BioMAP Diversity Plus: MyoF Assay for Actin alpha 1 (ACTA1) Biomarker Activity (AID 2284244). As to conditions: primary human lung fibroblasts. In short, it runs like this: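 Lung fibroblasts, human primary, 24 h compound exposure → a-SMA ELISA. Positive-direction fit vs DMSO control.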

Read-out in test [12]: Interleukin 2 (IL2), IL2 (gene 3558)
The test can be described thus: BSK_BT_xIL2: BioMAP Diversity Plus: BT Assay for Interleukin 2 (IL2) Biomarker Activity (AID 2284245). As to conditions: primary human B cells with PBMC. In short, it runs like this:
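B cell + PBMC co-culture (human primary), compound added, 24 h incubation; secreted IL-2 measured multiplexed on Luminex xMAP; gain-of-signal fit vs DMSO.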

Read-out in test [13]: Basic fibroblast growth factor (bFGF), FGF2 (gene 2247)
The test can be described thus: BSK_MyoF_bFGF: BioMAP Diversity Plus: MyoF Assay for Basic fibroblast growth factor (bFGF) Biomarker Activity (AID 2284246). The settings on record: primary human lung fibroblasts. In short, it runs like this:
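ELISA-measured bFGF level serves as the read-out, taken 24 h after chemical dosing of human lung fibroblasts. Values represent signal gain over the DMSO negative control.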

Read-out in test [14]: Collagen IV, COL4A1 (gene 1282)
The test can be described thus: BSK_MyoF_CollagenIV: BioMAP Diversity Plus: MyoF Assay for Collagen IV Biomarker Activity (AID 2284247). As to conditions: primary human lung fibroblasts. The gist of the method: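 Steps: dose human lung fibroblasts; culture 24 h; quantify Collagen IV by ELISA; fit increase versus DMSO control. Parallel SRB total-protein staining (0.1% SRB after 10% TCA fixation, 560 nm) tracks overt cytotoxicity.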

Read-out in test [15]: Monokine induced gamma interferon (MIG), CXCL9 (gene 4283)
The test can be described thus: BSK_KF3CT_MIG: BioMAP Diversity Plus: KF3CT Assay for Monokine induced gamma interferon (MIG) Biomarker Activity (AID 2284248). As to conditions: primary human keratinocytes with fibroblasts. In short, it runs like this:
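Human keratinocyte–foreskin fibroblast co-culture; MIG measured by ELISA 24 h after chemical dosing, fitted upward versus DMSO. Cytotoxicity was assessed in parallel cultures by SRB total-protein staining read at 560 nm.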

Read-out in test [16]: Vascular cell adhesion molecule 1 (VCAM1), VCAM1 (gene 7412)
The test can be described thus: BSK_BF4T_VCAM1: BioMAP Diversity Plus: BF4T Assay for Vascular cell adhesion molecule 1 (VCAM1) Biomarker Activity (AID 2284249). The settings on record: primary human bronchial epithelial cells with fibroblasts. In short, it runs like this:
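Human bronchial epithelial cell and dermal fibroblast co-culture exposed 24 h. VCAM-1 measured by ELISA; parallel SRB total-protein staining for cytotoxicity. Fitted in positive direction relative to DMSO.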

Read-out in test [17]: Interleukin 17A (IL17A), IL17A (gene 3605)
The test can be described thus: BSK_BT_xIL17A: BioMAP Diversity Plus: BT Assay for Interleukin 17A (IL17A) Biomarker Activity (AID 2284229). As to conditions: primary human B cells with PBMC. The gist of the method: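 Co-culture of human B cells and PBMC, dosed for 24 h in 96-well format. Secreted IL-17A measured with Luminex xMAP; gain-direction fitting against DMSO as baseline.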

Test [18] is described as follows: CCTE_Mundy_HCI_hNP1_Casp3_7: CCTE's Caspase-Glo 3/7 Assay in human neuroprogenitor cells for Apoptosis, Mundy Lab (AID 2284240). In short, it runs like this: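 Neuroepithelial-lineage stem cells from WA09 embryonic cells were treated with chemicals after 40–44 h of culture. Twenty-four hours later, caspase-3/7 activation was detected luminescently after a 30 min room-temperature reagent step, with DMSO as baseline.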

Test [19] is described as follows: CCTE_Mundy_HCI_hNP1_CellTiter: CCTE's Cell Titer-Glo 2 Assay in human neuroprogenitor cells for Viability, Mundy Lab (AID 2284241; active means hit-call score of the fitted dose curve at least 0.9, where 1 is the maximum). The gist of the method:
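Measures ATP content in human neural progenitors derived from WA09 embryonic cells. Read-out at 26.5 hours after dosing, with DMSO serving as the negative control and baseline.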
A general note: Cellular ATP, detected with luciferase, serves as a proxy for viable cell number.

Test [20] in a line: CCTE_Mundy_HCI_hNP1_Pro_ResponderAvgInten: CCTE's Proliferation Assay in human neuroprogenitor cells, Mundy Lab (AID 2284224; active means hit-call score of the fitted dose curve at least 0.9, where 1 is the maximum;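 further: human neural progenitor cells hNP1 derived from WA09 embryonic stem cells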). In short, it runs like this: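 Human neuroprogenitors (hNP1, WA09 lineage) receive test chemical after 40 to 44 hours of attachment. A four-hour BrdU pulse begins twenty hours later, followed by fixation and high content imaging; signal is referenced to DMSO controls.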

Values joined by “and” are separate entries in the source; they are usually repeats but may differ in a detail not shown here. Identical values can stand only once. Inconclusive results are not listed. Some compounds were tested as several samples or in several runs, with calls that do not always agree. Active and inactive are the calls of the source. How the source made its calls, unless noted: active means hit-call score of the fitted dose curve at least 0.9, where 1 is the maximum; inactive means score below 0.9.

Sequence of Tumor necrosis factor (Homo sapiens) (P01375 whole entry, looked up): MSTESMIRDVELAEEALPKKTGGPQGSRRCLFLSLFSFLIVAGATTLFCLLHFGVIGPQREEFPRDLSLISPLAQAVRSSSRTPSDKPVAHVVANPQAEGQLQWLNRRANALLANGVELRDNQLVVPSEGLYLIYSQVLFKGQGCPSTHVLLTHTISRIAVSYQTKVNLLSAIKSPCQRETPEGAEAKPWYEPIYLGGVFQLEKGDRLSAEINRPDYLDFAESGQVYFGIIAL

Turning to `NC(=O)C(F)(F)C(F)(F)C(F)(F)C(F)F`, the result in test [1], in [2], in test [3], in test [4], in [5] and in test [6] was inactive. Besides, the result in [7], in test [8], in [9], in test [10], in test [11] and in test [12] was inactive. The outcome in [13], in [14], in test [15] and in test [16] was inactive.
As for `O=S(=O)(Cl)C(F)(F)C(F)(F)C(F)(F)C(F)(F)C(F)(F)C(F)(F)C(F)(F)C(F)(F)F`, the concentration at half-maximal activity (AC50) – broadly, the concentration giving half of the maximal activity seen – in test [2] was 8.8 µM (active) and 16.2 µM (active); in [6] it was 15.9 µM (active); in test [9], 30 µM (active) and 41.1 µM (active); in [14], 41.1 µM (active) and 30.1 µM (active); in test [16], 30 µM (active). Further, the result in [3], in [4], in test [5], in test [17], in test [6] and in test [8] was inactive. The outcome in test [10], in test [11], in test [12], in test [15] and in test [16] was inactive.
With `O=C(O)C(F)(F)C(F)(F)C(F)(F)OC(F)(F)F`, the result in test [1], in test [2], in test [3], in [4], in test [5] and in [17] was inactive. Moreover, the result in test [6], in test [7], in test [8], in [9], in test [18] and in test [19] was inactive. For the same compound, the outcome in test [10], in [11], in test [12], in test [14], in [15] and in [16] was inactive.
Turning to `C=CC(=O)OCCC(F)(F)C(F)(F)C(F)(F)C(F)(F)F`, the half-maximal activity concentration (AC50) is 15 µM (active) in test [1]; 37.8 µM (active) and 25.8 µM (active) in [2]; 36.7 µM (active) and 44.9 µM (active) in test [3]; 45.3 µM (active) and 46.6 µM (active) in test [4]; 39.6 µM (active) and 35.5 µM (active) in test [5]; 33.5 µM (active) and 10.7 µM (active) in test [17]. In addition, the AC50 in test [6] was 38.4 µM (active) and 30 µM (active); in [7], 21 µM (active); in test [10], 20.1 µM (active) and 14.3 µM (active); in test [12], 46.6 µM (active) and 48 µM (active). Also, the result in test [7], in test [8], in [9], in test [11], in [13] and in test [14] was inactive. Moreover, the result in [15] and in test [16] was inactive.
Turning to `OCCCCC(F)(F)C(F)(F)C(F)(F)C(F)(F)F`, the outcome in test [1], in test [20], in test [2], in test [3], in [4] and in test [5] was inactive. The outcome in [6], in test [7], in test [8], in test [9], in [18] and in test [19] was inactive. Moreover, the outcome in [10], in test [11], in test [12], in test [13], in test [14] and in [15] was inactive. Also, in test [16], the outcome was inactive. Further, the concentration at half-maximal activity (AC50) in test [10] was 21.7 µM (active).
On to `O=C(Cl)C(F)(F)C(F)(F)C(F)(F)C(F)(F)C(F)(F)C(F)(F)C(F)(F)F`, for which the AC50 in [2] is 24.7 µM (active). The result in test [2], in [3], in test [4], in [5], in [17] and in test [6] was inactive. Besides, the outcome in test [8], in test [9], in [10], in test [11], in test [12] and in test [13] was inactive. In addition, the outcome in test [14], in [15] and in test [16] was inactive.

Values taken from PubChem BioAssay (EPA / NIEHS).
